Drawing on PubChem BioAssay (EPA / NIEHS), this text covers outcome and AC50 for 38 compounds.

A word on the AC50: it is the midpoint of the concentration-response curve, whichever way the signal moves.

SMILES strings stand for the structures. Active and inactive are the calls of the source. The calls were made as follows: active = hit-call score of the fitted dose curve at least 0.9, where 1 is the maximum; inactive = score below 0.9.

The first test can be described thus: ATG_PXRE_CIS: Attagene CIS-FACTORIAL HepG2 Assay for human Pregnane X Receptor Element (PXRE) (AID 2282957). To be noted: HepG2 Attagene CIS-FACTORIAL PXRE reporter, mRNA; actives raise or lower the signal. The essentials: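 Multiplexed cis-reporter assay in transiently transfected human HepG2 cells; 24 h chemical exposure. Reporter transcripts quantified by RT-PCR with fluorescent labeling and capillary electrophoresis.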
For `CCCC(O)C(O)CO` (stereo not given), the outcome was inactive.

In the case of `COCCc1ccc(OCC(O)CNC(C)C)cc1` (stereo not given), the AC50 was 55 µM (active).

As to `NCCNc1cccc2ccccc12`, the result was inactive.

`C=C(C#N)C(=O)OCC`: the compound was called inactive.

`CC(C)=CCCC(C)CC(=O)O` (stereo not given): the half-maximal activity concentration (AC50) is 27.3 µM (active).

Take `Nc1ccc(NCCO)c([N+](=O)[O-])c1`: the compound was classed as inactive.

For the compound `CCOC(=O)c1ccc(N)cc1`, the AC50 was 27 µM (active).

On to `Oc1ccc2cc(SSc3ccc4cc(O)ccc4c3)ccc2c1`, for which the AC50 is 6.48 µM (active).

As to `CC1=CC[C@@]23C[C@@H]1C(C)(C)[C@@H]2CC[C@H]3C`, the AC50 is 5.2 µM (active).

With `C=C(C)CNCC`, the concentration at half-maximal activity (AC50) was 52.9 µM (active).

With `CC(=O)NCCO`, the call was inactive.

Take `CC(C)(N=C=O)c1cccc(C(C)(C)N=C=O)c1`: the AC50 was 13.1 µM (active).

With `COC(=O)c1ccc(C)cc1C1=NC(C)(C(C)C)C(=O)N1` (stereo not given) (tested in a mixture with another compound), the AC50 is 15.2 µM (active).

Regarding `CN1C(=O)c2ccccc2C1=O`, the result was inactive.

As for `OCCCCC(O)CO` (stereo not given), the compound was classed as inactive.

As to `CCCCCCCCCCCC(=O)OC[C@@H](O)[C@H]1OC[C@H](O)[C@H]1O`, the result was inactive.

As for `CN(c1nccc(=O)[nH]1)C1CCN(c2nc3ccccc3n2Cc2ccc(F)cc2)CC1`, the AC50 is 6.61 µM (active).

For `CCCCCC(C)=O`, the call was inactive.

With `C[C@H](CCC(=O)NCC(=O)O)[C@H]1CC[C@H]2[C@@H]3[C@H](O)C[C@@H]4C[C@H](O)CC[C@]4(C)[C@H]3C[C@H](O)[C@]12C`, the call was inactive.

Consider `CC(C=O)Cc1ccc(C(C)(C)C)cc1` (stereo not given), for which the half-maximal activity concentration (AC50) was 27.6 µM (active).

With `CN1CCOCC1`, the compound was called inactive.

For the compound `c1ccc(CN(Cc2ccccc2)Cc2ccccc2)cc1`, the AC50 was 2.51 µM (active).

For the compound `CC/C=C\CC/C=C/CO`, the concentration at half-maximal activity (AC50) was 27.3 µM (active).

Regarding `CCCC(=O)c1ccccc1`, the outcome was inactive.

Turning to `CCCCCCC(=O)c1ccccc1`, the AC50 is 43.2 µM (active).

On to `O=C1OC(=O)c2c(Cl)c(Cl)c(Cl)c(Cl)c21`, for which the compound was classed as inactive.

In the case of `CCCCSCCCC`, the call was inactive.

`C=C(CC(=O)O)C(=O)O`: the compound was called inactive.

As for `C=CCOC(=O)CCCCCC`, the compound was called inactive.

Consider `OC[C@H]1O[C@@H]2O[C@H]3[C@H](O)[C@@H](O)[C@@H](O[C@H]4[C@H](O)[C@@H](O)[C@@H](O[C@H]5[C@H](O)[C@@H](O)[C@@H](O[C@H]6[C@H](O)[C@@H](O)[C@@H](O[C@H]7[C@H](O)[C@@H](O)[C@@H](O[C@H]8[C@H](O)[C@@H](O)[C@@H](O[C@H]9[C@H](O)[C@@H](O)[C@@H](O[C@H]1[C@H](O)[C@H]2O)O[C@@H]9CO)O[C@@H]8CO)O[C@@H]7CO)O[C@@H]6CO)O[C@@H]5CO)O[C@@H]4CO)O[C@@H]3CO`, for which the concentration at half-maximal activity (AC50) was 22.4 µM (active).

`CCO/C=C1\N=C(c2ccccc2)OC1=O`: the AC50 is 63.8 µM (active).

Consider `COc1ccc(CCO)cc1`, for which the call was inactive.

With `C#CC(C)N(C)C(=O)Nc1ccc(Cl)cc1` (stereo not given), the concentration at half-maximal activity (AC50) was 8.86 µM (active).

With `FC(F)(F)COCC(F)(F)F`, the compound was called inactive.

Regarding `O=C(Nc1ccc2c(O)c(N=Nc3ccc(N=Nc4ccc(S(=O)(=O)O)cc4)cc3)c(S(=O)(=O)O)cc2c1)c1ccccc1`, the compound was classed as inactive.

Regarding `C=C(C)C(=O)OCCOCCOCCOC(=O)C(=C)C`, the AC50 is 54.8 µM (active).

As to `[Cl][Au]([Cl])[Cl]`, the result was inactive.

A short description of the next test: ATG_PPRE_CIS: Attagene CIS-FACTORIAL HepG2 Assay for human Peroxisome Proliferator-activated Response Element (PPRE) (AID 2282958). The following applies: HepG2 PPRE cis-element reporter, Attagene transcription factor profiling; actives raise or lower the signal. The essentials: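 Measured endpoint: PPRE-controlled reporter mRNA, detected by RT-PCR and capillary electrophoresis fluorescence, from transiently transfected HepG2 cells 24 h after dosing. Curves fitted in both directions using DMSO baseline.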
For `CCCC(O)C(O)CO` (stereo not given), the outcome was inactive.

Take `COCCc1ccc(OCC(O)CNC(C)C)cc1` (stereo not given): the outcome was inactive.

Turning to `NCCNc1cccc2ccccc12`, the AC50 was 99.2 µM (active).

As for `C=C(C#N)C(=O)OCC`, the result was inactive.

Regarding `CC(C)=CCCC(C)CC(=O)O` (stereo not given), the compound was called inactive.

As to `Cc1c(OCC(F)(F)F)ccnc1CS(=O)c1nc2ccccc2[nH]1` (stereo not given), the compound was classed as inactive.

Regarding `Nc1ccc(NCCO)c([N+](=O)[O-])c1`, the call was inactive.

For `Oc1ccc2cc(SSc3ccc4cc(O)ccc4c3)ccc2c1`, the AC50 was 160 µM (active).

For the compound `C=C(C)CNCC`, the compound was called inactive.

On to `CC(=O)NCCO`, for which the compound was called inactive.

As for `CC(C)(N=C=O)c1cccc(C(C)(C)N=C=O)c1`, the compound was classed as inactive.

In the case of `COC(=O)c1ccc(C)cc1C1=NC(C)(C(C)C)C(=O)N1` (stereo not given) (tested in a mixture with another compound), the compound was called inactive.

Turning to `CN1C(=O)c2ccccc2C1=O`, the outcome was inactive.

On to `OCCCCC(O)CO` (stereo not given), for which the outcome was inactive.

For `CCCCCCCCCCCC(=O)OC[C@@H](O)[C@H]1OC[C@H](O)[C@H]1O`, the result was inactive.

For the compound `CCCCCC(C)=O`, the compound was called inactive.

For `CC(C=O)Cc1ccc(C(C)(C)C)cc1` (stereo not given), the compound was called inactive.

For `CN1CCOCC1`, the call was inactive.

Consider `CC/C=C\CC/C=C/CO`, for which the outcome was inactive.

In the case of `CCCC(=O)c1ccccc1`, the call was inactive.

As to `CCCCCCC(=O)c1ccccc1`, the compound was classed as inactive.

On to `O=C1OC(=O)c2c(Cl)c(Cl)c(Cl)c(Cl)c21`, for which the AC50 was 177 µM (active).

Regarding `CCCCSCCCC`, the result was inactive.

As for `C=C(CC(=O)O)C(=O)O`, the compound was called inactive.

As for `C=CCOC(=O)CCCCCC`, the compound was called inactive.

Take `CCO/C=C1\N=C(c2ccccc2)OC1=O`: the compound was classed as inactive.

In the case of `COc1ccc(CCO)cc1`, the outcome was inactive.

For `C#CC(C)N(C)C(=O)Nc1ccc(Cl)cc1` (stereo not given), the result was inactive.

In the case of `FC(F)(F)COCC(F)(F)F`, the result was inactive.

For the compound `[Cl][Au]([Cl])[Cl]`, the compound was classed as inactive.

The next test can be described thus: ATG_RORE_CIS: Attagene CIS-FACTORIAL HepG2 Assay for human RAR-related Orphan Receptor Element (RORE) (AID 2282959). To be noted: HepG2 Attagene cis-factorial RORE reporter, mRNA; actives raise or lower the signal. In short, it runs like this:
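Transiently transfected HepG2 reporter cells were treated 24 h. Reporter transcripts were detected by RT-PCR and capillary electrophoresis, with bidirectional fitting against DMSO.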
For `C=C(C#N)C(=O)OCC`, the result was inactive.

On to `CC(C)=CCCC(C)CC(=O)O` (stereo not given), for which the result was inactive.

For the compound `Cc1c(OCC(F)(F)F)ccnc1CS(=O)c1nc2ccccc2[nH]1` (stereo not given), the AC50 is 19.8 µM (active).

Consider `CCOC(=O)c1ccc(N)cc1`, for which the call was inactive.

`Oc1ccc2cc(SSc3ccc4cc(O)ccc4c3)ccc2c1`: the AC50 is 33.5 µM (active).

As to `CC1=CC[C@@]23C[C@@H]1C(C)(C)[C@@H]2CC[C@H]3C`, the compound was classed as inactive.

As for `C=C(C)CNCC`, the compound was classed as inactive.

Regarding `CC(=O)NCCO`, the result was inactive.

For `CC(C)(N=C=O)c1cccc(C(C)(C)N=C=O)c1`, the call was inactive.

Consider `COC(=O)c1ccc(C)cc1C1=NC(C)(C(C)C)C(=O)N1` (stereo not given) (tested in a mixture with another compound), for which the call was inactive.

`CN1C(=O)c2ccccc2C1=O`: the compound was classed as inactive.

Regarding `OCCCCC(O)CO` (stereo not given), the call was inactive.

Consider `CCCCCCCCCCCC(=O)OC[C@@H](O)[C@H]1OC[C@H](O)[C@H]1O`, for which the outcome was inactive.

As to `CN(c1nccc(=O)[nH]1)C1CCN(c2nc3ccccc3n2Cc2ccc(F)cc2)CC1`, the call was inactive.

In the case of `CCCCCC(C)=O`, the compound was classed as inactive.

In the case of `C[C@H](CCC(=O)NCC(=O)O)[C@H]1CC[C@H]2[C@@H]3[C@H](O)C[C@@H]4C[C@H](O)CC[C@]4(C)[C@H]3C[C@H](O)[C@]12C`, the outcome was inactive.

`CC(C=O)Cc1ccc(C(C)(C)C)cc1` (stereo not given): the compound was classed as inactive.

On to `CN1CCOCC1`, for which the compound was called inactive.

With `c1ccc(CN(Cc2ccccc2)Cc2ccccc2)cc1`, the compound was classed as inactive.

Consider `CC/C=C\CC/C=C/CO`, for which the compound was called inactive.

As for `CCCC(=O)c1ccccc1`, the compound was called inactive.

`CCCCCCC(=O)c1ccccc1`: the call was inactive.

Regarding `O=C1OC(=O)c2c(Cl)c(Cl)c(Cl)c(Cl)c21`, the outcome was inactive.

Take `CCCCSCCCC`: the result was inactive.

For `C=C(CC(=O)O)C(=O)O`, the compound was called inactive.

Turning to `C=CCOC(=O)CCCCCC`, the call was inactive.

In the case of `OC[C@H]1O[C@@H]2O[C@H]3[C@H](O)[C@@H](O)[C@@H](O[C@H]4[C@H](O)[C@@H](O)[C@@H](O[C@H]5[C@H](O)[C@@H](O)[C@@H](O[C@H]6[C@H](O)[C@@H](O)[C@@H](O[C@H]7[C@H](O)[C@@H](O)[C@@H](O[C@H]8[C@H](O)[C@@H](O)[C@@H](O[C@H]9[C@H](O)[C@@H](O)[C@@H](O[C@H]1[C@H](O)[C@H]2O)O[C@@H]9CO)O[C@@H]8CO)O[C@@H]7CO)O[C@@H]6CO)O[C@@H]5CO)O[C@@H]4CO)O[C@@H]3CO`, the compound was called inactive.

`CCO/C=C1\N=C(c2ccccc2)OC1=O`: the compound was classed as inactive.

`C#CC(C)N(C)C(=O)Nc1ccc(Cl)cc1` (stereo not given): the compound was called inactive.

For `FC(F)(F)COCC(F)(F)F`, the compound was classed as inactive.

With `O=C(Nc1ccc2c(O)c(N=Nc3ccc(N=Nc4ccc(S(=O)(=O)O)cc4)cc3)c(S(=O)(=O)O)cc2c1)c1ccccc1`, the outcome was inactive.

With `C=C(C)C(=O)OCCOCCOCCOC(=O)C(=C)C`, the outcome was inactive.

`[Cl][Au]([Cl])[Cl]`: the outcome was inactive.
